PTAP-TSG101 blk – blocks PTAP binding to human TSG101, validation; Q99816; Fluorescence polarization, FITC-PTAP peptide/Tsg101, 20 min; Potency, µM (doses to about 115 µM), actives largely listed as inhibitors; 44,000 tested, under 10 active; AID 1347069; further: potency means the concentration at half of the fitted maximal effect; 0% is about no effect
Target sequence (Q99816 whole entry, looked up): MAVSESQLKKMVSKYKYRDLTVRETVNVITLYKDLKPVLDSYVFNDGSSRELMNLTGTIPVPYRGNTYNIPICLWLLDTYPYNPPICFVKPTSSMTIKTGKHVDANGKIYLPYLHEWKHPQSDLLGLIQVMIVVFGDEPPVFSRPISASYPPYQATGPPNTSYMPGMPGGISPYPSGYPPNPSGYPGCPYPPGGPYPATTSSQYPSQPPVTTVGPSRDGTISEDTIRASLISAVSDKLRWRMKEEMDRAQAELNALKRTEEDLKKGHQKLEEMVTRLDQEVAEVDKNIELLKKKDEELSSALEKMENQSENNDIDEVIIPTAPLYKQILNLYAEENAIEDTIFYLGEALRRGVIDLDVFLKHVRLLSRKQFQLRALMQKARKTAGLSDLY
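Fluorescence polarization binding of Tsg101 binding domain (10 uM final) to FITC-labeled PTAP-motif peptide (50 nM final) in HEPES pH 7.5/NaCl/Tween 20/EDTA/TCEP buffer; 20 min at r.t. Actives by curve class, <25 µM, efficacy <60% inhibition.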
GALK inh – inhibits human galactokinase; P51570; recombinant GALK, Kinase-Glo ATP luminescence, 1 h; Potency, µM (titrated, usually from 57.5 µM), for the others: at the top dose activity, negative = inhibition, actives largely listed as inhibitors; 44,000 tested, under 10 active; AID 1347072;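 further: plate controls were full GALK reaction for no effect and reaction lacking GALK for full effect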
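5 nM GALK with 35 µM ATP and 100 µM galactose in HEPES pH 8.0, MgCl2, NaCl, DTT, BSA; 1 h RT reaction, remaining ATP detected by Kinase-Glo Plus luminescence after 10 min; qHTS concentration series.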
B2AR arrestin ag – ADRB2 beta-arrestin recruitment; HTLA Tango cells, beta-arrestin recruitment, luciferase luminescence, 18 h; Potency, µM (top dose mostly 46.1 µM), hits mostly activators; 44,000 tested, under 10 active; AID 1347077;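 further: potency means the concentration at half of the fitted maximal effect; 0% = DMSO and full agonism = EC100 isoproterenol or metaproterenol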
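Ligand-induced beta-arrestin recruitment to recombinant beta2-AR is measured via a tTA-driven luciferase reporter in Tango cells after 18 hr compound exposure at 37 degrees C. Concentrations span up to 46 microM.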
FH mod – Identification of activators of human fumarate hydratase by quantitative high-throughput screening; FH coupled MDH/diaphorase resazurin fluorescence, 15 min; Potency, µM (series often up to 79.9 µM), inactives show top-dose activity change, negative = inhibition, usual class: inhibitors; 54,000 compounds, 0.22% hits; AID 1347055, 2019; further: potency means the concentration at half of the fitted maximal effect; on the % scale 0 is the no-effect control and ±100 the full control effect; the screen sought activators but most active calls are inhibition curves; nearly all actives have a fitted effect of over 45% in size
NTMT1 inhibitor – NTMT1 methyltransferase inhibition; Q9BV86; Potency, µM (highest dose often 114 µM), for the others: at the top dose activity change, negative = inhibition, hits mostly inhibitors; NTMT1 MTase-Glo SAH luminescence, purified enzyme; 59,000 compounds, 2.5% hits;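 further: potency means the concentration at half of the fitted maximal effect; plate controls were DMSO vehicle for no effect and no enzyme for full effect; nearly all actives have a fitted effect of over 65% in size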
Target sequence (Q9BV86 whole entry, looked up): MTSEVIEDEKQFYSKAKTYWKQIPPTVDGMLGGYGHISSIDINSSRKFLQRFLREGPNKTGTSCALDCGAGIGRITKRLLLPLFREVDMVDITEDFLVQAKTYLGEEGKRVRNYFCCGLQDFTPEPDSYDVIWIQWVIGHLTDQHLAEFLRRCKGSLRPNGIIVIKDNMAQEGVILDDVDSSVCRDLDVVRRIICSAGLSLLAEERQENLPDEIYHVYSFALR
Numbers without * were called inactive; i = inactive; u = inconclusive; x = not tested or not shown; ! = not active in a repeat; [ ] = remark or other dose. The entries come from a sample that favours hits as a whole. The call rests on the fitted dose curve; in most records, active means well fitted curve in the direction sought with a large enough effect; inconclusive means small, poorly fitted or top-dose-only effect, or another doubt; inactive means no such curve, though single readings can be large; an effect the other way counts as inactive or inconclusive.

SMILES	PTAP-TSG101 blk	GALK inh	B2AR arrestin ag	FH mod	NTMT1 inhibitor
CCc1nnc2c(Nc3ccccc3Br)nc3ccccc3n12	i	-5%	i	-13%	7%
O=C(O)c1cccnc1Nc1cccc(C(F)(F)F)c1	x	x	x	-16%[53.3 µM]	u
Nc1nccn2c(C3CCC(C(=O)O)CC3)nc(-c3cc4cccc(Cl)c4[nH]3)c12 (stereo not given)	x	x	x	-23%	35µM*!
C[C@H](Cc1ccc(O)c(O)c1)[C@@H](C)Cc1ccc(O)c(O)c1	x	x	x	u	7.9µM*
NC(=O)[C@@H]1CC[C@H](c2ccc(OCc3ccccc3F)cc2)N1	x	x	x	1%	3%[57.5 µM]
NC(=O)c1ccc(F)c2c1C[C@@H](N(C1CCC1)C1CCC1)CO2	x	x	x	2%	4%[57.5 µM]
Cc1ccc(CN(C(=O)c2ccc(C(C)(C)C)cc2)c2ccccn2)o1	i	0%	i	-9%	-13%
C#Cc1cccc(Nc2nc3cc(C(=O)O)ccc3c3cncnc23)c1	x	x	x	u	25µM*
COc1ccc2c(c1)C=C1Cn3c-2c(C2CCCCC2)c2ccc(cc23)C(=O)NS(=O)(=O)N(C)CCOCCN(C)C1=O	x	x	x	u	45µM*
CCOc1ccc(-n2nc3ccc(NC(=O)COc4ccccc4)cc3n2)cc1	i	0%	i	10%	u
Cc1cncc2cccc(S(=O)(=O)N3CCCNC[C@@H]3C)c12	x	x	x	0%	79µM*
NCCCC[C@H](NC(=O)[C@@H](NC(=O)[C@H](Cc1c[nH]c2ccccc12)NC(=O)[C@H](CCCCN)NC(=O)[C@H](CCCCN)NC(=O)[C@H](Cc1c[nH]c2ccccc12)NC(=O)[C@H](Cc1c[nH]c2ccccc12)NC(=O)[C@H](CCCCN)NC(=O)[C@@H](N)CCCCN)C(c1ccccc1)c1ccccc1)C(N)=O	x	x	x	x	22µM*
CCCN1CCCc2cc(CN(CCCN3CCOCC3)C(=O)Nc3ccc(OCC)cc3)ccc21	i	1%	i	-12%	-6%
O=C(NCCc1ccccc1)c1ccc(CSc2nc3cccnc3n2Cc2ccccc2F)cc1	i	-6%	i	u	-18%
CC(=O)Nc1sc2c(c1-c1cccc3c1sc1ccccc13)CCNC2	x	x	x	x	-5%
COc1ccc(C[C@@H](C)[C@@H](C)Cc2ccc(OC)c(OC)c2)cc1OC	x	x	x	-10%[53.3 µM]	11%
NC(=O)C1CCN(c2nc(-c3ccc(Oc4ccccc4)cc3)cs2)CC1	x	x	x	x	-9%
CCC1=C[C@@H]2CN(C1)Cc1c([nH]c3ccccc13)[C@@](C(=O)OC)(c1cc3c(cc1OC)N(C)[C@@H]1[C@@](O)(C(=O)OC)[C@H](OC(C)=O)[C@]4(CC)C=CCN5CC[C@]31[C@@H]54)C2	x	x	x	0%[53.3 µM]	17µM*
CCOc1ccc(C(=O)Oc2ccc(-c3nc4ccccc4[nH]3)cc2)cc1	x	x	x	x	12%
N[C@@H](Cc1ccc(O)c(O)c1)C(=O)O	x	x	x	-27%[53.3 µM]	-20%
Nc1ncnc2nc(-c3ccc(N4CCOCC4)nc3)cc(-c3cccc(Br)c3)c12	x	x	x	3%	1.1µM*
Cc1ccc(NS(=O)(=O)c2cc3c(cc2N(C)CCN(C)C)NC(=O)CC3)cc1C	x	x	x	x	-1%
Cc1cc2c(s1)c1cnn(Cc3ccc(C)c(F)c3)c(=O)c1n2C	x	x	x	x	79µM*
COCCn1c(SCC(=O)Nc2ccc(F)c(Cl)c2)nc2c(oc3ccccc32)c1=O	i	-3%	i	-3%	79µM*
COc1cc(O)c(C(CC(=O)N2CCC(Cc3ccccc3)CC2)c2ccc3c(c2)OCO3)c(OC)c1 (stereo not given)	x	x	x	x	6%[228 µM]
SMILES	PTAP-TSG101 blk	GALK inh	B2AR arrestin ag	FH mod	NTMT1 inhibitor
Cc1cc(C)c(NC(=O)Cn2c(=O)n(Cc3ccc(C(=O)NCc4ccco4)cc3)c(=O)c3sccc32)c(C)c1	i	6%	i	-6%	50µM*
Cc1ccc(C)c(SC2=NS(=O)(=O)c3cc(C(=O)NCc4ccccc4)ccc32)c1	x	x	x	x	2%
O=C1Nc2ccc(C(=O)c3ccco3)cc2/C1=C/c1cc(Cl)c(O)c(Cl)c1	x	x	x	x	4µM*
CSc1ccccc1-c1ccc(Nc2nc(-c3ccncc3)nc3ccccc23)cc1F	x	x	x	x	-1%[57.5 µM]
CC(/C=C/[C@@H]1C[C@]1(C)c1ccc2c(c1)C(C)(C)CCC2(C)C)=C\C(=O)O	x	x	x	x	-3%
Cc1nc2c(C(=O)NCCc3ccc(Cl)cc3)c[nH]n2c(=O)c1Cc1ccccc1F	i	5%	i	u	-14%
Cc1ccc(NC(=O)Cn2c(=O)n(CCCC(=O)NCc3ccc4c(c3)OCO4)c(=O)c3ccccc32)cc1	i	2%	i	-22%	-19%
COC1CC(=O)C23C(=O)NC(CC(C)C)C2C(C)C(C)=CC3/C=C(\C)CCCC1O (stereo not given)	x	x	x	10%[53.3 µM]	1%[29.8 µM]
O=C(NC1CCN(Cc2ccccc2)CC1)c1ccc(Cn2c(=O)c3ccccc3n(Cc3ccccc3)c2=O)cc1	i	0%	i	2%	79µM*
Cc1nnc(NC(=O)c2ccccc2)s1	i	1%	i	-4%	-2%
CCc1nnc2c(Nc3ccc(N(CC)CC)cc3C)nc3ccccc3n12	i	0%	i	u	89µM*
Nc1ncnc2c1ncn2[C@@H]1O[C@H](CO)[C@@H](O)[C@H]1O	x	x	x	0%[53.3 µM]	50µM*!
CCCCN(CCCC)CCCNC(=O)Cn1cc2c(n1)-c1c(oc(C(=O)N3CCCC3)c1C)CC2	i	0%	u	-7%	-12%
Nc1ccc2c(c1)CN1C(=O)c3ccccc3C1=N2	x	x	x	3%[20.6 µM]	13µM*
CN(Cc1ccc(C(=O)O)cc1)c1ccc(OCc2c(-c3c(Cl)cccc3Cl)noc2C2CC2)nc1C(F)(F)F	x	x	x	16µM*	u
CC(C)c1ccc(Cn2ccc3c4c(N)nc(NC5CC5)nc4ccc32)cc1	x	x	x	-10%[53.3 µM]	25µM*!
COc1ccc(N2C[C@]34C=C[C@H](O3)C(C(=O)O)C4C2=O)cc1OC (stereo not given in full)	x	x	x	x	13%
Cc1ccc(CNCc2ccccc2)s1	i	-1%	i	2%	8%
N#Cc1cc(NC(=O)C(=O)O)c(Cl)c(NC(=O)C(=O)O)c1	x	x	x	-5%[53.3 µM]	16µM*
CC1OC(OC2C(C)OC(OC3C(OC(=O)/C=C/c4ccc(O)cc4)C(CO)OC(OC4(COC(=O)/C=C/c5ccc(O)cc5)OC(CO)C(O)C4O)C3OC3OCC(O)(CO)C3O)C(O)C2O)C(O)C(O)C1O (stereo not given)	x	x	x	2%[20.6 µM]	17%[12.6 µM]
O=C1NC(=O)C(=Cc2ccc(-c3ccc(F)cc3O)o2)S1	x	x	x	-27%[53.3 µM]	24µM*
CC(C)c1cc(C(C)C)c(CC(=O)NS(=O)(=O)Oc2c(C(C)C)cccc2C(C)C)c(C(C)C)c1	x	x	x	-22%	40µM*!
CC(C)(O)C(=O)N1CCN(c2ccc(C(F)(F)F)c(C3=C(c4c[nH]c5ccccc45)C(=O)NC3=O)c2)CC1	x	x	x	-12%	11µM*
Cc1c(Cl)cccc1NC(=O)c1cc2sccc2n1Cc1ccc(F)cc1	i	1%	i	-11%	89µM*
CCC(=O)NC(c1cccs1)c1cc([N+](=O)[O-])c2cccnc2c1OC (stereo not given)	x	x	x	x	50µM*!
Cc1ccc(OCCn2c(CCNC(=O)c3cccc(N)c3)nc3ccccc32)cc1	x	x	x	x	0%[57.5 µM]
